From PubChem BioAssay (NCI)
The panel holds about 83,000 compounds, 20% with a hit somewhere; the sample as a whole holds those more often.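 Growth was measured after 48 h exposure to one concentration of compound in 96-well plates. Values under 10 count as active.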 A number with no mark means an inactive call. Activity calls are given as the source filed them.

Experiments:
Assay in all cases: NCI-60 one-dose screen, 48 h (100 = growth as untreated, 0 = no growth, -100 = all killed)
Settings in all cases: 10 µM unless noted
SR leukemia = system: SR leukemia
RPMI-8226 leukemia = system: RPMI-8226 leukemia
OVCAR-8 ovarian = system: OVCAR-8 ovarian
OVCAR-5 ovarian = system: OVCAR-5 ovarian
OVCAR-4 ovarian = system: OVCAR-4 ovarian
SK-OV-3 ovarian = system: SK-OV-3 ovarian
IGROV1 ovarian = system: IGROV1 ovarian
OVCAR-3 ovarian = system: OVCAR-3 ovarian
HS 578T breast = system: HS 578T breast
NCI/ADR-RES ovarian = system: NCI/ADR-RES ovarian
T-47D breast = system: T-47D breast
BT-549 breast = system: BT-549 breast
MDA-MB-435 melanoma = system: MDA-MB-435 melanoma
SW-620 colon = system: SW-620 colon
MCF7 breast = system: MCF7 breast
HCT-116 colon = system: HCT-116 colon
HCC-2998 colon = system: HCC-2998 colon
KM12 colon = system: KM12 colon

Structure (SMILES)	growth (SR leukemia)	growth (RPMI-8226 leukemia)	growth (OVCAR-8 ovarian)	growth (OVCAR-5 ovarian)	growth (OVCAR-4 ovarian)	growth (SK-OV-3 ovarian)	growth (IGROV1 ovarian)	growth (OVCAR-3 ovarian)	growth (HS 578T breast)	growth (NCI/ADR-RES ovarian)	growth (T-47D breast)	growth (BT-549 breast)	growth (MDA-MB-435 melanoma)	growth (SW-620 colon)	growth (MCF7 breast)	growth (HCT-116 colon)	growth (HCC-2998 colon)	growth (KM12 colon)
CCCCN(C=S)CCCC	91.9%	101%	95%	102%	112%	88.6%	107%	108%	97.1%	107%	81%	97.4%	105%	96.4%	87.6%	98.9%	102%	102%
N#Cc1ccc(OC(=O)Nc2c(Cl)cc(Cl)cc2Cl)cc1	101%	107%	105%	103%	109%	99.7%	98.7%	112%	106%	111%	91.6%	113%	96.4%	118%	100%	101%	110%	107%
Cc1ccc(Cc2ccc(C)cc2)cc1	102%	106%	102%	99.1%	109%	97.2%	103%	116%	105%	108%	101%	91.2%	97.5%	102%	99.4%	107%	100%	99.4%
Cc1ccc2[nH]c3ccccc3c2c1	79.6%	106%	98.4%	105%	100%	113%	107%	104%	106%	109%	93%	102%	101%	101%	104%	98.3%	100%	101%
C#CC(O)c1ccccc1 (stereo not given)	106%	104%	103%	101%	105%	103%	108%	106%	107%	107%	99.9%	106%	108%	102%	99.1%	102%	125%	107%
C=CCc1cc(OC)c(OC)c(OC)c1	107%	110%	102%	99.2%	112%	114%	110%	93.1%	103%	105%	108%	96.1%	108%	91.8%	113%	99.1%	100%	88.7%
Cc1ccccc1NC(=O)Oc1ccc(Cl)cc1C(=O)c1ccccc1	94.2%	85.6%	91.4%	105%	102%	95.4%	101%	95.3%	84.3%	97%	104%	92.3%	103%	98.5%	105%	90.2%	107%	90.4%
OCCNc1ccccc1	93.2%	105%	102%	107%	101%	105%	110%	105%	101%	100%	98.7%	97.4%	107%	108%	97.1%	89.9%	105%	101%
CC1(C)CCC(C)(C)NC(=S)N1	92.1%	96.4%	106%	102%	107%	105%	121%	111%	109%	108%	98.5%	105%	111%	111%	103%	98.9%	109%	99.1%
NCCCN1CCCC1=O	88.2%	107%	97.5%	110%	111%	116%	104%	112%	109%	101%	115%	110%	124%	108%	104%	107%	100%	104%
Cc1ccc(S(=O)(=O)Oc2ccc3sc4c(CO)ccc(NCCN(C)C)c4c(=O)c3c2)cc1	-38.8% [100 µM] (active)	-43.4% [100 µM] (active)	-73.3% [100 µM] (active)	-93.2% [100 µM] (active)	-97.9% [100 µM] (active)	-85.1% [100 µM] (active)	-74.1% [100 µM] (active)	-79.3% [100 µM] (active)	-44.2% [100 µM] (active)	-58% [100 µM] (active)	-51.8% [100 µM] (active)	-91.2% [100 µM] (active)	-98% [100 µM] (active)	-88% [100 µM] (active)	-76.1% [100 µM] (active)	-75.9% [100 µM] (active)	-88.2% [100 µM] (active)	-68.6% [100 µM] (active)
CCCc1cccc(CCC)c1NC(=O)Nc1cc(Cl)cc(Cl)c1	108%	96.7%	101%	104%	95.3%	101%	108%	103%	98.2%	110%	82.3%	86.6%	104%	123%	99.1%	91.2%	116%	101%
CC(C)N(C(=O)c1ccccc1)C(C)C	110%	105%	111%	96.3%	109%	114%	116%	108%	108%	115%	99.5%	106%	107%	104%	97.8%	104%	98.3%	111%
CCc1ccccc1C(=O)N(CC)CC	96.3%	103%	105%	99.4%	108%	118%	103%	110%	110%	109%	92.8%	102%	104%	105%	91%	92.9%	104%	103%
C=C1SC(=Nc2c(C)cccc2C)N(c2nc(Cl)nc(Cl)n2)C12CCCCC2	81.4%	99.8%	98.8%	118%	101%	99%	97.4%	101%	113%	105%	101%	91.6%	93.5%	112%	103%	93.7%	111%	103%
Cc1ccc(/C=N/NC(N)=S)s1	97.3%	100%	107%	104%	110%	111%	113%	105%	106%	109%	100%	113%	106%	107%	100%	99.5%	113%	107%
O=[N+]([O-])c1ccc2[nH]c(=S)n(/C=C(/c3ccc(Cl)cc3Cl)S(=O)(=O)Cc3ccc(Cl)cc3Cl)c2c1	83.1%	98.7%	93.7%	108%	95.9%	99.1%	104%	117%	106%	100%	90.2%	93.9%	103%	114%	87.8%	82.8%	105%	108%
CC(=O)N(CCCCCCN(C(C)=O)C(C)=O)C(C)=O	99.6% [100 µM]	107% [100 µM]	107% [100 µM]	110% [100 µM]	101% [100 µM]	114% [100 µM]	108% [100 µM]	113% [100 µM]	105% [100 µM]	105% [100 µM]	101% [100 µM]	98.4% [100 µM]	98.5% [100 µM]	108% [100 µM]	87.8% [100 µM]	101% [100 µM]	114% [100 µM]	99.2% [100 µM]

Structure (SMILES)	growth (SR leukemia)	growth (RPMI-8226 leukemia)	growth (OVCAR-8 ovarian)	growth (OVCAR-5 ovarian)	growth (OVCAR-4 ovarian)	growth (SK-OV-3 ovarian)	growth (IGROV1 ovarian)	growth (OVCAR-3 ovarian)	growth (HS 578T breast)	growth (NCI/ADR-RES ovarian)	growth (T-47D breast)	growth (BT-549 breast)	growth (MDA-MB-435 melanoma)	growth (SW-620 colon)	growth (MCF7 breast)	growth (HCT-116 colon)	growth (HCC-2998 colon)	growth (KM12 colon)
CC(C)NC(=O)OCc1c(COC(=O)NC(C)C)c(-c2ccc(Cl)cc2)n2c1CCC2	2.94% (active)	93.4%	63.3%	85.1%	48.9%	40.8%	70.3%	66%	73.6%	46.5%	36.3%	27%	66.7%	46.6%	41.2%	49.9%	87%	100%
CCC(=O)Oc1c(C)cc(O)c2ccccc12	80.7%	54.6%	81.4%	105%	82.3%	104%	88.2%	72.6%	91.2%	85.2%	79.5%	82.1%	95.7%	103%	93.3%	70%	106%	88.6%
CC(=O)NNC(=S)/N=C\C(C(=O)c1ccccc1)=C(/O)c1ccccc1	102%	104%	102%	97.2%	114%	91.8%	95%	109%	106%	99%	87.8%	92.7%	109%	110%	93.6%	96.5%	102%	99.4%
CC(C)OCC(CCl)OC(=O)Nc1ccccc1 (stereo not given)	117%	109%	97.9%	104%	101%	97.6%	105%	101%	114%	107%	100%	110%	107%	112%	96.9%	108%	95.6%	96.6%
CCOP(=O)(OCC)/C(=C\N1C(=O)CC(=O)NC1=S)C(=O)OC	96.7%	101%	97.6%	98.7%	94.3%	104%	103%	114%	98.4%	104%	95%	116%	102%	101%	94.7%	115%	85.7%	105%
COC(=O)c1ccccc1C(=O)c1c(C)cc(C)cc1C	79.6%	93.5%	101%	101%	99.9%	102%	98.5%	103%	100%	102%	88.8%	106%	97.6%	93.2%	102%	99.7%	94.4%	102%
O=C(O)CC1=CCCCC1	96.7%	96.6%	104%	98.5%	100%	117%	96.1%	101%	108%	96.9%	109%	96.1%	101%	98.2%	96.7%	104%	94.3%	98%
O=C(c1cccc(C(=O)c2ccc3c4c(cccc24)C(=O)N(c2ccccc2)C3=O)c1)c1ccc2c3c(cccc13)C(=O)N(c1ccccc1)C2=O	57.4%	72.4%	88.8%	111%	77.4%	102%	104%	98.8%	97.6%	96.9%	76.3%	104%	107%	104%	86.8%	93.9%	114%	98.2%
S=C(NCc1ccccc1)N1CCC(CCCC2CCN(C(=S)NCc3ccccc3)CC2)CC1	93.2%	75.5%	96.4%	121%	76.9%	100%	117%	95%	108%	99.3%	71.8%	98.2%	101%	108%	82.3%	85.5%	123%	95.9%
COC(=O)C1(CC(C)=O)NC(=S)NC(=O)C1C#N (stereo not given)	99.1%	114%	112%	107%	117%	117%	111%	122%	96.1%	103%	108%	108%	114%	102%	97.5%	106%	109%	106%
CCOC(=O)/C(O)=C(\C=N\C(=S)Nc1ccc(Cl)c(Cl)c1)C(=O)OCC	85.7%	80.1%	92.5%	91.8%	60.2%	81.6%	101%	100%	95.6%	90.8%	58.3%	100%	87.1%	104%	81%	101%	87.9%	100%
CCNC(=O)Oc1ccc[nH]c1=O	76.4%	93.4%	25.9%	102%	98.3%	103%	97.9%	112%	95.2%	102%	86.1%	110%	103%	105%	91.5%	108%	106%	104%
CC(=O)C1C(=O)C(=O)N(c2cccc([N+](=O)[O-])c2)C1=O (stereo not given)	95.6%	107%	106%	113%	103%	102%	109%	117%	93.8%	113%	101%	109%	104%	111%	94.3%	109%	85.9%	112%
CC(=O)c1cccc(O)c1	90.6%	105%	103%	96.4%	93.6%	104%	106%	115%	96.5%	100%	103%	113%	107%	101%	94.3%	99.9%	110%	103%
CC(=O)NNC(=S)N/C=C/c1c(C)ccc([N+](=O)[O-])c1[N+](=O)[O-]	92.9%	103%	102%	99.3%	106%	105%	109%	103%	108%	97.9%	110%	99.9%	100%	110%	96.2%	89.9%	107%	97.2%
CC(=O)Nc1ccc(O)c(C)c1	94.6%	105%	100%	104%	100%	105%	110%	107%	107%	102%	95.9%	112%	108%	106%	99.9%	99.1%	106%	106%
C=C1C(=O)C2CCC1C2 (stereo not given)	96.7%	106%	109%	101%	111%	105%	111%	95.2%	73.7%	105%	98.7%	93%	105%	101%	109%	105%	97%	96.5%
